The values that follow come from PubChem BioAssay (EPA / NIEHS).

The structures appear in SMILES notation. Calls of active or inactive are those of the source. How the source made its calls: active means hit-call score of the fitted dose curve at least 0.9, where 1 is the maximum; inactive means score below 0.9.

The assay is described as follows: ATG_ERE_CIS: Attagene CIS-FACTORIAL HepG2 Assay for Estrogen Response Element (ERE) (AID 2282940). Particulars: HepG2 ERE cis-reporter, Attagene RNA transcript; actives raise or lower the signal. The protocol:
ATG_CIS is a cell-based, multiplexed-readout assay that uses HepG2, a human liver cell line, with measurements taken at 24 hours after chemical dosing in a 24-well plate.ATG_ERE_CIS is one of 52 assay component(s) measured or calculated from the ATG_CIS assay. It is designed to make measurements of mRNA induction, a form of inducible reporter, as detected with fluorescence intensity signals by Reverse transcription polymerase chain reaction (RT-PCR) and Capillary electrophoresis technology.Data from the assay component ATG_ERE_CIS was analyzed into 1 assay endpoint. This assay endpoint, ATG_ERE_CIS, was analyzed with bidirectional fitting relative to DMSO as the negative control and baseline of activity. Using a type of inducible reporter, measures of mRNA for gain or loss-of-signal activity can be used to understand the reporter gene at the transcription factor-level as they relate to the gene ESR1. Furthermore, this assay endpoint can be referred to as a primary readout, because this assay has produced multiple assay endpoints where this one serves a reporter gene function. To generalize the intended target to other relatable targets, this assay endpoint is annotated to the nuclear receptor intended target family, where the subfamily is steroidal.
Human liver HepG2 cells are transiently transfected with multiple reporter transcription units (MRTUs) in 6-well plates using FuGene 6 reagent (Roche; 3 ml FuGene/1 mg DNA). The MRTU constructs are regulated by a cis-regulating element (promoter). […] A major difference between the CIS and TRANS system is that in CIS activities of endogenous TFs are measured, whereas the TRANS assay evaluates changes in activities of exogenous, chimeric NR-Gal4 proteins. […] At the end of 24 hour incubation, total RNA was isolated using TriZol reagent (Invitrogen). The isolated RNA is then reverse-transcribed using oligo(dT) primer and Mo-MLV reverse transcriptase (Invitrogen) with DNAse I (Ambion) treatment for 30 min. The one-tenth of the produced cDNA was amplified by PCR using Taq DNA polymerase (Invitrogen) and two reporter sequence-specific primers. The PCR products were fluorescently labeled by primer extension with 6-arboxyfluorescein (6-FAM) 5'-labeled reporter sequence-specific primer (2 min at 95 C, 20 s at 68 C and 10 min at 72 C) and these products were digested with 5U of HpaI (New England Biolabs) for 2h at 37 C. The fragments were purified using Qiaquick PCR columns (Qiagen), analyzed on an ABI 3130xL genetic analyzer (Applied Biosystems) with peak positions identified by using a set of X-rhodamine (ROX)-labeled MapMarker1000 molecular weight standards (BioVentures). The raw capillary electrophoresis data was processed using Attagraph software (Attagene).
The AC50 is the concentration giving half of the maximal activity seen. As to `CCC(C)(C)C1CCC(=O)CC1`, the AC50 was 16.7 µM (active).

As for `NC(=O)c1cnccn1`, the result was inactive.

For `O=C1OC2(c3ccc(O)cc3Oc3cc(O)ccc32)c2ccccc21`, the call was inactive.

With `NC(=O)NC(N)=O`, the outcome was inactive.

For the compound `NNC(=O)OCc1ccccc1`, the compound was classed as inactive.

With `Nc1cc([N+](=O)[O-])ccc1C(=O)O`, the call was inactive.

As to `CCOC(=O)C=Cc1ccccc1`, the compound was classed as inactive.

Consider `CC(C)(C)c1cccc(O)c1`, for which the result was inactive.

As to `CCCCCCCCCCCCS`, the compound was called inactive.

For the compound `CCCCCCCCOC(=O)c1ccc(O)cc1`, the AC50 is 5.12 µM (active).

On to `CC1=CCC(=C(C)C)CC1`, for which the AC50 is 60 µM (active).

Turning to `O=C(O)c1ccccc1O`, the outcome was inactive.

Take `CCCCOC(=O)C(C)OC(=O)CCC` (stereo not given): the result was inactive.

For the compound `CCCCN(CCCC)CCCCCCN(CCCC)CCCC`, the call was inactive.

On to `OC[C@H]1O[C@@H](O[C@H]2[C@H](O)[C@@H](O)[C@H](O)O[C@@H]2CO)[C@H](O)[C@@H](O)[C@H]1O`, for which the compound was called inactive.

Turning to `Nc1ccc(N)c([N+](=O)[O-])c1`, the AC50 is 41.6 µM (active) [middle of 5 runs].

As to `CCCCCCCCCCCCN1CCOCC1`, the compound was classed as inactive.

On to `CC(=O)OC/C=C(C)/C=C/C=C(C)/C=C/C1=C(C)CCCC1(C)C`, for which the outcome was inactive.

Regarding `CC(C)(C)c1ccc(S)cc1`, the result was inactive.

As for `CCCc1ccc(O)cc1`, the AC50 was 26.8 µM (active).

On to `CC(=O)OCC=C(C)CCC=C(C)CCC=C(C)C`, for which the AC50 is 25.1 µM (active).

On to `COc1ccccc1NC(=O)CC(C)=O`, for which the call was inactive.

For `CCCCCCC(O)CCOC(C)=O` (stereo not given), the compound was classed as inactive.

As for `CCCCN(CCO)CCO`, the compound was called inactive.

On to `CC(C)CCCC(C)(C)O`, for which the outcome was inactive.

For the compound `CC(CO)(CO)[N+](=O)[O-]`, the call was inactive.

Regarding `O=c1cc[nH]cc1`, the compound was classed as inactive.

Turning to `CC(=O)C1=C(C)[C@@H]2C[C@@]3(C1)[C@H](C)CC[C@H]3C2(C)C`, the AC50 was 68.1 µM (active).

For the compound `CC(C)(C)C1CCC(O)CC1` (stereo not given), the AC50 is 32.8 µM (active).

Regarding `Cc1ccc(C(C)(C)O)cc1`, the outcome was inactive.

Take `N#CCCNCCC#N`: the call was inactive.

`CC(=O)c1ccc(O)cc1`: the AC50 was 26.5 µM (active).

Regarding `CC(C)(CO)CO`, the compound was called inactive.

For the compound `C=C1CC/C=C(\C)CC[C@@H]2[C@@H]1CC2(C)C`, the half-maximal activity concentration (AC50) was 33.8 µM (active).

On to `CC(C)N(c1ccccc1)C(C)C`, for which the call was inactive.

For the compound `O=S(=O)(O)c1cc(S(=O)(=O)O)c2c(N=Nc3ccccc3)c(O)ccc2c1`, the outcome was inactive.

Turning to `C=CCCCCCCCCC(=O)OCC`, the outcome was inactive.

In the case of `CC1=CC(O)CC(C)(C)C1` (stereo not given), the result was inactive.

Turning to `CCCCOCCOCCOCCO`, the compound was called inactive.

In the case of `CC(C)OB(OC(C)C)OC(C)C`, the compound was classed as inactive.
